# Assay outcomes (PubChem BioAssay)
# USP28 block: inhibitors of human USP28 deubiquitinase | actives 3% (n = 47,000) | Q96RU2 | purified USP28, Ub-rhodamine cleavage fluorescence, 30 min | inhibition, % at 25 µM
# USP30 block: inhibitors of human USP30 deubiquitinase; purified USP30, Ub-rhodamine cleavage fluorescence; inhibition, % at 25 µM; actives 5.3% (n = 47,000); AID 1645860
# Target sequence (Q70CQ3 whole entry, looked up): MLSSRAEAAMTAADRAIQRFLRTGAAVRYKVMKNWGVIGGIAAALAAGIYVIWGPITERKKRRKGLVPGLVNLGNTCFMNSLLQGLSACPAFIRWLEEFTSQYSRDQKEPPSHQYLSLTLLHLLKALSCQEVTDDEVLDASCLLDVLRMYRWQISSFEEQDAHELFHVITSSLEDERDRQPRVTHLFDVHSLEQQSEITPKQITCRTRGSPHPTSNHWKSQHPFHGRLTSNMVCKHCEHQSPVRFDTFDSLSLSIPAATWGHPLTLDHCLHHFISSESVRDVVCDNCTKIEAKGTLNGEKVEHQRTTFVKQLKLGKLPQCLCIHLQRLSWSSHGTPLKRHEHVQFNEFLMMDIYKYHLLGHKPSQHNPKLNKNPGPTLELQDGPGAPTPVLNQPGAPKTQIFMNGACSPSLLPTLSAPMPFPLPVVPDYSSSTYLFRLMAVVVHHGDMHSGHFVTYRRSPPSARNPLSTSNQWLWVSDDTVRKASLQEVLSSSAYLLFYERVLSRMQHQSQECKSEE
# Starred values were filed as active, the others as inactive; i = inactive. This is a sample that favours compounds with a hit; in the whole collection about 7% have one here. Cut-off read from the data, not from the text of the source: active = inhibition above about 30%; inactive = the rest.
SMILES,USP28 block,USP30 block
CN(C)C(=O)N1C[C@@H]2C(=O)N(C)C3(CCN(C(=O)Cc4ccccc4)CC3)[C@@H]2C1,14,25
O=C1CCN(C(=O)c2ccc(C(=O)c3ccccc3)cc2)CC1,3,20
O=C(O)C1CCN(C(=O)[C@@H]2CCCN2C(=O)[C@H](Cc2ccccc2)n2c(=O)[nH]c3ccccc3c2=O)CC1,8,10
CCn1c(Cn2cccn2)nc2cc(NC(=O)c3ccc(F)cc3)ccc21,53*,0
NC(=O)CSc1nnc2ccc(-c3ccc4c(c3)OCO4)nn12,0,2
O=C1CC(C(=O)NCCc2ccccc2)n2c(nc3ccccc32)N1 (stereo not given),-7,-3
Cc1cccc(Nc2cccc(C3CCCN3S(=O)(=O)N(C)C)n2)n1 (stereo not given),-16,-15
Cc1cccc(NC(=O)CN2C(=O)COc3cc(S(=O)(=O)N4CCCC4)ccc32)c1C,21,60*
Nc1ncnc2c1ncn2[C@@H]1O[C@H](CO)C[C@@H]1O,44*,29
COc1cccc(Cc2nc(-c3cn(-c4cccc(F)c4)nn3)no2)c1,32*,36*
CC(C)(C)OC(=O)NCc1ccc(C(=O)Nc2ccc(CN3CCOCC3)cc2)cc1,-9,-26
Cn1nccc1-c1ncc(-c2cc(C(=O)NC3CC3)n(CC3CC3)c2)cn1,0,5
CC(=O)Nc1cc(C)nn1-c1ccc(NS(=O)(=O)c2ccc(C#N)cc2)cc1,3,15
O=C(Nc1ccc(Cn2cnc(-c3nc(-c4ccccc4)no3)c2)cc1)c1ccccc1F,23,32*
COc1ccccc1NC(=O)c1nn(-c2cccc(F)c2)c(OC)cc1=O,18,76*
CC(=O)N1c2ccccc2NC2=C(C(=O)CC(c3ccc(C)cc3)C2)C1c1cccnc1 (stereo not given),11,23
COc1cccc(CNc2nnc(-n3nc(C)cc3C)c3ccccc23)c1,-10,-14
CC(C)C12CN3CC(C(C)C)(CN(C1)C3c1ccc([N+](=O)[O-])o1)C2=O (stereo not given),11,17
CCCCN1CCN(c2ccc3c(c2)OCO3)C1=O,37*,12
O=C(Cc1ccccc1)N1CCc2nc(C(=O)N3CCCCC3)sc2CC1,0,14
Cc1ccccc1-c1noc(-c2cn(Cc3ccc(NC(=O)Cc4ccccc4)cc3)cn2)n1,37*,69*
Cc1ccc(CCNC(=O)CN2CCN(Cc3ccccc3C)C2=O)cc1,0,8
CCOc1cc2c(cc1OCC)C(c1ccc(Cl)cc1)N(c1ccc(C(=O)O)cc1)C(=O)C2 (stereo not given),18,31*
Cc1ccc2c(COC(=O)c3ccc(N(C)C)cc3)cc(=O)oc2c1,-1,8
COc1cc2c(cc1OC)C(c1ccccc1)N(Cc1cc(C)no1)CC2 (stereo not given),6,6
SMILES,USP28 block,USP30 block
O=C(Cn1cnc(-c2noc(-c3ccc(F)cc3)n2)c1)Nc1ccccc1F,0,3
O=C(Cn1cnn2cc3c(c2c1=O)CCCC3)N1CCCC1,1,-13
CC(C)c1ccc(-n2c(=O)c3ccccc3c3ccccc3c2=O)cc1,12,35*
Cn1c(=O)c2c(nc(CN3CCOCC3)n2Cc2ccc(F)cc2)n(C)c1=O,9,23
O=C(NC1CCCCCC1)c1cccc(S(=O)(=O)Nc2cc(C(F)(F)F)ccc2Cl)c1,15,31*
COc1ccccc1C(=O)N1CC2CN(S(=O)(=O)c3ccc(C)cc3)CC(C1)O2,-11,-9
COc1ccc(C2CC(=O)Nc3ccc4ccccc4c32)cc1 (stereo not given),6,12
COc1cc(NC(=O)CNCC2CCCO2)c(C)cc1[N+](=O)[O-] (stereo not given),1,19
Cc1nnc(NC(=O)C2CCN(S(=O)(=O)c3ccc4c(c3)CCC4)CC2)o1,4,18
COc1ccc(-c2nnc(NC(=O)CSc3ccc(C)cc3)o2)cc1,-11,0
Cn1c2ccc(F)cc2c2ncn(Cc3cccnc3)c(=O)c21,9,31*
COc1ccc(-c2ocnc2C(=O)NCc2ccc(F)cc2)cc1OC,14,-10
Cc1cc(C)c2sc(N(CCCn3ccnc3)C(=O)Cc3ccccc3)nc2c1,40*,92*
CCOC(=O)C1CCN(C(=O)Cn2c(=O)cc(C)c3c(-c4ccccc4)nn(-c4ccccc4)c32)CC1,-7,34*
O=C(Nc1ccc(NC(=O)C(c2ccccc2)c2ccccc2)cc1)c1cccs1,-9,-9
Cc1ccc(S(=O)(=O)N2CCCCC2)cc1NC(=O)CN1C(=O)CN(C)C1=O,-12,-13
Cc1nc(Sc2ccc3ccccc3c2)c2oc3ccccc3c2n1,18,40*
COc1cccc(S(=O)(=O)N2CCCn3nnc(COCC4CC4)c3C2)c1,-1,19
O=c1c(-c2nc(C3CC3)no2)cccn1Cc1c(F)cccc1Cl,85*,23
COc1ccc(C2CC(=O)Nc3c2sc(C(=O)O)c3-c2ccc(C)cc2)cc1 (stereo not given),7,24
O=C(NCCN1CCOCC1)C1CCCN(c2nnc3c(Cl)cccn23)C1 (stereo not given),-23,-62
CC(C)CC(=O)N1CCCC(c2nc(N3CCOCC3)ncc2-c2cccnc2)C1 (stereo not given),-5,10
COc1ccc(Cn2c(Oc3ccccc3C)nc3c2c(=O)n(C)c(=O)n3C)cc1,13,32*
Cc1cc(CC2CCN(C(=O)c3c(C)noc3C)CC2)ccn1,-1,6
COc1ccc(NC(=O)c2cccc(-c3nc(-c4ccccc4)no3)c2)c(OC)c1,-6,3
SMILES,USP28 block,USP30 block
Cc1ccc(Cl)cc1NC(=O)CN1CCN(c2nc3ccccc3s2)CC1,2,2
CCn1ncc(S(=O)(=O)Nc2cnn(Cc3ccccc3Cl)c2)c1C,-1,-28
Cc1cnc(N2CC[C@@H]3CN(Cc4cccc(Cl)c4)S(=O)(=O)[C@@H]3CC2)nc1,-11,-4
COc1ccccc1CCNC(=O)c1cc(C2CC2)nc2c1cnn2C(C)C,15,-6
c1ccc(CCN2CCn3c(nc4ccccc43)C2)cc1,-226,i
COc1cccc(C(=O)Nc2cnn(-c3ncc(N4CCCC4)cn3)c2)c1,-35,-83
CCCCC(C)/C=C(C)/C=C(\C)C(N)=O (stereo not given),29,32*
O=C(Nc1nnc(-c2ccc(Br)cc2)o1)C(c1ccccc1)c1ccccc1,12,17
COc1cc(NC(=O)COC(=O)Cn2cnc3ccccc32)cc(OC)c1,51*,1
O=C(Cn1cncn1)N1CCN(C(=O)c2ccccc2)CC1,9,23
CCOc1ccc(CNc2nc3ccc(C)cc3n3cnnc23)cc1OC,0,0
O=C(Cn1cnc2c(cnn2-c2ccc(Cl)cc2)c1=O)NCc1ccccc1Cl,9,29
COc1cccc(S(=O)(=O)N2CCn3nc(C(C)(C)C)cc3C2)c1,21,79*
Cc1nc2nc(CNc3ccccc3)nn2c(C)c1Cl,47*,21
CC(C)(C)c1noc(Cc2nnc(-c3ccc(F)cc3)o2)n1,0,-15
Cc1ccc(/C=C/C(=O)Cc2ccccc2)cc1,18,30*
Cc1nccnc1CCC1COCCN1C(=O)c1ccc2n[nH]nc2c1 (stereo not given),7,31*
O=C(COc1ccccc1F)Nc1ccc2c(c1)CN(C(=O)c1ccco1)CC2,41*,27
